Hits are enriched below; roughly 2.8% of the tested compounds scored in any of these assays.
DRD3 agonist: qHTS of D3 Dopamine Receptor Agonist: qHTS | D(3) dopamine receptor (Homo sapiens), P35462 | D3R DiscoveRx beta-arrestin cells, luminescence, 90 min | max activation, % | 0.58% of 410,000 active; in the data active = max activation above about 30%
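Agonist mode: compounds and dopamine controls were applied to plated cells for 90 min at 37 degrees C after an overnight attachment at 1500 cells/well. Luminescent read-out followed 30 - 60 minutes at room temperature with DiscoveRx detection reagent.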
a7 integrin act: qHTS for Activators of Integrin-Mediated Alleviation for Muscular Dystrophy | alpha7betagal myoblasts, beta-gal FDG fluorescence, 48 h | Potency, µM (titrated, usually from 38.3 µM), actives largely listed as activators | 0.064% of 350,000 active; also: nearly all actives have a fitted effect of over 60% in size
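alpha7betagal+/- myoblasts (passage 13, 250/well) treated 48 h at 37C with compounds at 1:260 dilution of DMSO stock. Lysed, then beta-galactosidase activity read as FDG fluorescence (ex 480/em 540) after 30 min, with pre-read for autofluorescence.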
CBFb-RUNX1 inh: qHTS Assay for Compounds Blocking the Interaction Between CBF-beta and RUNX1 for the Treatment of Acute Myeloid Leukemia; 230,000 tested, under 10 active; Runt-related transcription factor 1 (Homo sapiens) + Core-binding factor subunit beta …; AlphaScreen CBFb-His/RUNX1-biotin binding, biochemical; Potency, µM (series often up to 59.8 µM), actives largely listed as inhibitors
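Read-out: AlphaScreen. Format: His-CBF-beta with biotinylated RUNX1 (30 nM each) preincubated 20 min, compound 15 min, Ni-chelate plus streptavidin beads 90 min; room temperature throughout.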
DRD3 antagonist: qHTS of D3 Dopamine Receptor Antagonist: qHTS | D(3) dopamine receptor (Homo sapiens), P35462 | D3R cells, DiscoveRx beta-arrestin luminescence, antagonist mode; active compounds read low | max response, negative = inhibition, % | 2.5% of 360,000 active; in the data active = max response below about -50%; inconclusive = no clear call, values can overlap the other calls
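Cells plated overnight at 1500 cells/well, then exposed to library compounds with dopamine controls for 90 minutes at 37 degrees C. DiscoveRx reagent added for 30–60 minutes at room temperature; luminescence read, quantitative HTS format.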
PTHR1 agonist: qHTS for PTHR1 Agonists: Primary Screen. HEK293 GP2 PTHR1 cells, GloSensor cAMP luminescence, 1 h. Potency, µM (highest dose often 115 µM), most hits filed as activators. Parathyroid hormone/parathyroid hormone-related peptide receptor (Homo sapiens), Q03431. 0.075% of 410,000 active; also: nearly all actives have a fitted effect of over 55% in size
Target sequence (Q03431 whole entry, looked up): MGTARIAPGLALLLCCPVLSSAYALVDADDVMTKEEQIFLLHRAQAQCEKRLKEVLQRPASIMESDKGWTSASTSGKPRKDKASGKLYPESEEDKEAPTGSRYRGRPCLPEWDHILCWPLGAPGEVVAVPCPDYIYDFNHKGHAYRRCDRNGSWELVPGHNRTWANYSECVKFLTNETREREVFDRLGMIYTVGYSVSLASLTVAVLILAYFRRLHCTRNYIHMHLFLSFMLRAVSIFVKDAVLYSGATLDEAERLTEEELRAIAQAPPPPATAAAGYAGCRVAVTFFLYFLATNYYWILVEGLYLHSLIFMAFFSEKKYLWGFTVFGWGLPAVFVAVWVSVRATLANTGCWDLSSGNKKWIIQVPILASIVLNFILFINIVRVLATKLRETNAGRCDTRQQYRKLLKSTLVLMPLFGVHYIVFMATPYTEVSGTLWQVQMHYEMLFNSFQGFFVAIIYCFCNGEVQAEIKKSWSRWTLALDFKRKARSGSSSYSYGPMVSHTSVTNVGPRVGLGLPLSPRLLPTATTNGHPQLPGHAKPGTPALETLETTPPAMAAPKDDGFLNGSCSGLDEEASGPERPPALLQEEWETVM
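HEK-293-derived GP2 cells expressing PTHR1 and a GloSensor cAMP reporter, 3,000/well, plated overnight, given luciferin plus IBMX (each 0.5 mM as added) for 1 h at 37 °C, then compound for 1 h at 37 °C. Luminescence was read after 15 min at room temperature.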
MBNL1 CUG block: qHTS Assay for Inhibitors of MBNL1-poly(CUG) RNA binding; Potency, µM (series often up to 57.5 µM), usual class: inhibitors; 0.036% of 280,000 active; Muscleblind-like protein 1 (Homo sapiens), Q9NR56; AID 2675, 2010; TR-FRET MBNL1-His/biotin-(CUG)12 binding, 665/545 ratio; active = well fitted inhibition curve with a large enough effect in the signal ratio, with a control signal flat, not every such curve was filed as active; inconclusive = small, poorly fitted or top-dose-only effect, or effect the other way, or a change in a side signal; inactive = no such curve, though single readings can be large or run the other way; the % refers to the signal ratio
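Compounds (final 92 nM to 58 uM) are added to His-tagged MBNL1 and biotin-(CUG)12, then terbium anti-His antibody and streptavidin-XL665 (5 nM final). After 60 min at room temperature, the 665/545 nm ratio is read.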
Numbers stand for hits; . = inactive; ? = inconclusive; / = not tested or not shown. Unless noted, calls follow the shape of the dose curve; as a rule, active = well fitted curve in the direction sought with a large enough effect; inconclusive = small, poorly fitted or top-dose-only effect, or another doubt; inactive = no such curve, though single readings can be large; an effect the other way counts as inactive or inconclusive.

SMILES	DRD3 agonist	a7 integrin act	CBFb-RUNX1 inh	DRD3 antagonist	PTHR1 agonist	MBNL1 CUG block
O=C(c1ccc(F)cc1)C1CCN(CCn2c(=O)[nH]c3ccccc3c2=O)CC1	.	/	.	-51	.	.
Cc1ccc(S(=O)(=O)Nc2cc(C(=O)NCCN3CCCC3)ccc2N2CCCCC2)cc1	.	.	.	-51	.	.
CCOCCCNC(=O)c1ccc(N2CCCC2)c(NS(=O)(=O)c2ccc(C)cc2)c1	.	?	.	.	.	.
C(=C\c1ccccc1)/CN1CCN(C(c2cccc3ccccc23)c2nnnn2-c2ccc3c(c2)OCCO3)CC1 (stereo not drawn)	.	/	/	-73	.	/
COc1ccc2nc(SCc3cccnc3)c(C#N)cc2c1	.	.	.	.	.	.
Cc1cc(C(F)F)n2ncc(C(=O)NC3CCCCCC3)c2n1	.	.	.	-52	.	.
Cc1cnc(CNC(=O)c2ccc3sc([C@@H]4O[C@H](CO)[C@H](O)[C@H](O)[C@H]4O)nc3c2)cn1	.	/	/	-50	.	/
Cc1cccc(C)c1Nc1nnc(SCc2nc3ccccc3c(=O)[nH]2)s1	.	.	.	.	.	.
Cc1ccc(OCCC(=O)OCC(=O)NCCNC(=O)COC(=O)CCOc2ccc(C)cc2)cc1	.	.	/	-61	.	/
CC(=O)Nc1ccc(Cc2ccc3[nH]c(=O)cc(C)c3c2)cc1	/	/	.	/	/	.
Nc1ncn([C@H]2O[C@@H](CO)[C@@H](O)[C@@H]2O)c(=O)n1	/	/	.	/	/	/
COC(=O)c1csc(S(=O)(=O)N2CCOCC2)c1OC	.	.	/	.	.	.
Cc1ccc([N+](=O)[O-])c(OCCN2CCNCC2)c1	.	.	.	-62	.	.
O=C(c1cccc(C(F)(F)F)c1)N(c1ccccn1)C1CCCCC1	.	.	.	.	.	.
O=C(CCC(=O)N1CCOc2ccc(Cl)cc21)NCCCN1CCN(c2ccccc2F)CC1	.	.	/	-96	.	.
CC(/C=C1\SC(=S)N(NC(=O)c2ccncc2)C1=O)=C\c1ccccc1	.	.	?	.	.	.
C1=CCC(CN2CCNCC2)CC1 (stereo not drawn)	.	.	.	.	.	.
COC(=O)c1ccccc1-c1c2ccc(=N)cc-2oc2cc(N)ccc12	.	.	/	-64	.	/
COc1ccc(/C=C/c2ccccc2)cc1[C@H]1[C@H]2C=CC[C@@H](C)[C@@H]2C(=O)N1Cc1ccccc1	.	.	.	-53	.	.
CCc1nc(NC(=O)c2sc(C)nc2C)sc1C(=O)OC	.	.	/	.	.	.
CCOC(=O)CN(C(=O)CSc1nnc2c(n1)[nH]c1ccc(OC)cc12)c1ccc(F)cc1	.	.	.	-65	?	?
CC(=O)c1ccc(-c2ccc([C@H]3[C@@H]4C=CCC[C@@]4(C)C(=O)N3Cc3ccccc3)c(F)c2)cc1	48	.	.	.	.	.
CC(C)(C)C1CCC(N2CCN(c3ccccc3)CC2)CC1 (stereo not drawn)	.	.	/	-53.3	.	.
CCCCCCCC(=O)Nc1cc(C(=O)NCCC)ccc1N1CCC2(CC1)CC(c1ccccc1)=NO2	48	.	/	-119	.	.
CSCCC(NS(=O)(=O)c1ccccc1)C(=O)OCc1nc2ccsc2c(=O)[nH]1 (stereo not drawn)	.	.	/	.	.	/
SMILES	DRD3 agonist	a7 integrin act	CBFb-RUNX1 inh	DRD3 antagonist	PTHR1 agonist	MBNL1 CUG block
Cc1ccn(C(=O)c2cc3c(C)nn(-c4ccccc4)c3s2)n1	.	.	.	-52	.	.
CCOc1cc(OCC)cc(C(=O)NCCN2CCC(n3c(=O)[nH]c4ccccc43)CC2)c1	.	/	/	-95.5	.	/
CCCOc1ccc(CNC(=O)C2CCN(c3nc4ccccc4nc3C(F)(F)F)CC2)cc1	.	/	/	/	.	/
CCN1C(=O)[C@H]2[C@H]3CN=C(SCc4ccc(Cl)cc4)N3[C@@](Cc3ccccc3)(C(=O)OC)[C@H]2C1=O	.	.	/	-63	.	/
CC(C)(C)c1ccc(C(=O)NCCOc2ccccc2)cc1	.	.	/	.	.	.
COc1ccc2c(c1)C1(Nc3ccccc3-c3nc4ccccc4n31)C(=O)N2 (stereo not drawn)	.	.	.	-59	.	.
CCn1c(CNC(=O)c2ccc(OC)cc2)nnc1SCC(=O)Nc1cccc(C)c1C	.	/	/	/	.	/
Cc1ccc(C(=O)NC(=S)Nc2ccccc2C(F)(F)F)cc1C	.	.	.	-80	.	.
CCOC(=O)c1c(-c2ccc(C)cc2)csc1NC(=O)c1cc(=O)c2cc(C)ccc2o1	.	/	/	/	4µM	/
O=C(NCc1cccnc1)C(=O)NCC1OCCCN1S(=O)(=O)c1cc(F)ccc1F (stereo not drawn)	.	.	/	.	.	/
COc1ccccc1NC(=O)Nc1ccnn1C1CCN(C(=O)c2ccccn2)CC1	.	.	/	.	.	.
CC(=O)N1N=C(c2cccs2)CC1c1cccc([N+](=O)[O-])c1 (stereo not drawn)	.	.	.	-60	.	?
CCOC(CCNC(=O)c1cc(-c2cccs2)nc2ccccc12)OCC	.	.	/	.	.	.
OC(CNCC1COc2ccccc2O1)COCc1cccs1 (stereo not drawn)	.	.	.	-71	.	.
Cc1ccc(Nc2nnc(-c3ccc(C)c(S(=O)(=O)N4CCOCC4)c3)c3ccccc23)c(C)c1	.	/	/	/	.	/
Cc1cc(C)c(CN2CCC(n3nccc3NC(=O)c3ccccc3Cl)CC2)cc1C	.	.	/	-52	.	.
COc1ccc(C)cc1NC(=O)c1cc(S(=O)(=O)NCCC2=CCCCC2)ccc1F	.	/	/	/	.	/
Cc1ccc(-c2noc(-c3cccnc3NCc3ccco3)n2)cc1	.	/	/	/	.	/
O=C(c1nnsc1S(=O)(=O)c1ccc(Cl)cc1)N1CCOCC1	.	.	.	?	.	.
COc1ccc(C)cc1NC(=O)C1CCN(S(=O)(=O)c2c(C)noc2C)CC1	40	.	/	.	.	.
COc1ccc2ccn(S(=O)(=O)c3ccccc3)c2c1	.	.	/	.	.	.
O=C(O)CNC(=O)c1ccc(CO)o1	/	/	.	/	/	/
CN1CCC(CN2c3ccccc3Sc3ccccc32)C1 (stereo not drawn)	.	/	/	/	/	/
